# Measurements published in the supplement of paper PMC10127200.
# Where a name gives a salt, the structure may show the parent alone.
# Columns and labels:
# Experiment in all cases: Euclidean distance of Cell Painting phenotypic profile (signed KS, 77 features) to DMSO centroid (dimensionless distance); 5 or 10 uM (library dependent); higher = stronger phenotypic change vs DMSO (phenoactivity)
# Conditions in all cases: 48 h
# 786-O = tested on: 786-O
# Procedure, shortened: (§1)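 Five cancer lines and a healthy fibroblast line received library compounds at 10 or 5 uM (library-dependent, 0.1% DMSO final) for 48 h. Stained cells were imaged confocally at 20X (9 fields/well). Harmony extracted 77 features, each scored as a signed Kolmogorov-Smirnov statistic against same-plate vehicle wells. Profiles were plate-position corrected, correlation-weighted and replicate-averaged at the top dose. Phenoactivity is the Euclidean distance from each profile to the median vehicle profile.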
# A549 = tested on: A549
# Procedure, shortened: as §1
# DU145 = tested on: DU145
# Procedure, shortened: as §1
# FB = tested on: FB
# Procedure, shortened: as §1
# HEPG2 = tested on: HEPG2
# Procedure, shortened: as §1
# OVCAR4 = tested on: OVCAR4
# Procedure, shortened: as §1
SMILES,Euclidean distance (786-O),Euclidean distance (A549),Euclidean distance (DU145),Euclidean distance (FB),Euclidean distance (HEPG2),Euclidean distance (OVCAR4)
CC1=NN(c2ccc(C)c(C)c2)C(=O)/C1=N\Nc1cccc(-c2cccc(C(=O)O)c2)c1O [Eltrombopag],2.4,1.81,3.38,2.71,3.89,2.45
C[C@@H]1O[C@@H]1P(=O)(O)O [Fosfomycin Disodium],1.44,0.52,0.647,0.793,0.716,0.92
COc1ccnc(C[S+]([O-])c2nc3cc(-n4cccc4)ccc3[nH]2)c1C (centres undefined) [Ilaprazole],1.22,1.57,1.17,1.23,0.928,1.27
CO[C@@H]1[C@@H](OC(N)=O)[C@@H](O)[C@H](Oc2ccc3c(O)c(NC(=O)c4ccc(O)c(CC=C(C)C)c4)c(=O)oc3c2C)OC1(C)C [Novobiocin Sodium],0.865,0.868,0.814,1.04,0.385,1.19
NC(=O)N1CCC(CC(=O)N2CCC([C@H]3c4ncc(Br)cc4CCc4cc(Cl)cc(Br)c43)CC2)CC1 [Lonafarnib],2.24,1.63,1.33,2.36,1.1,1.63
CN(C)C(=O)C(CCN1CCC(O)(c2ccc(Cl)cc2)CC1)(c1ccccc1)c1ccccc1 [Loperamide HCl],1.64,2.14,1.81,1.85,2.35,1.42
CC(C)(CO)[C@@H](O)C(=O)NCCC(=O)O [D-Pantothenate Sodium],1.18,0.904,1.05,1.15,0.523,1.33
CC(C(=O)O)c1ccc(C(=O)c2cccs2)cc1 (centres undefined) [Suprofen],1.32,0.825,0.656,0.981,2.04,1.01
Cc1c(S(=O)(=O)O)oc2c1C(=O)C(=O)c1c-2ccc2c1CCCC2(C)C [Tanshinone IIA sulfonate (sodium)],0.814,0.633,1.71,1.05,0.728,1.24
O=c1ccn([C@@H]2O[C@H](CO)[C@@H](O)[C@H]2O)c(=O)[nH]1 [Uridine],1.22,0.801,0.955,0.869,1.9,0.863
Oc1c(Cl)cc(Cl)c2cccnc12 [Chloroxine],2.07,2.64,1.54,1.48,2.06,2.02
N#C[C@@H]1CCCN1C(=O)CNC12CC3CC(CC(O)(C3)C1)C2 [Vildagliptin (LAF-237)],1.09,1.02,1.43,0.918,0.836,1.21
NCCCCC(NC(=O)C1CCCN1C(=O)C1CSSCC(N)C(=O)NC(Cc2ccc(O)cc2)C(=O)NC(Cc2ccccc2)C(=O)NC(CCC(N)=O)C(=O)NC(CC(N)=O)C(=O)N1)C(=O)NCC(N)=O (centres undefined) [Lypressin Acetate],1.39,0.851,1.08,1.11,0.477,1.48
O=C(Cn1ccnc1[N+](=O)[O-])NCc1ccccc1 [Benznidazole],1.16,1.1,1.58,1.03,0.581,1.14
CC1(C)[C@@H](O)CC[C@]2(C)[C@H]3C(=O)C=C4[C@@H]5C[C@@](C)(C(=O)O)CC[C@]5(C)CC[C@@]4(C)[C@]3(C)CC[C@@H]12 [Enoxolone],1.06,0.933,0.631,0.901,0.41,1.32
CC(=O)Oc1cccc2c1C(=O)c1c(OC(C)=O)cc(C(=O)O)cc1C2=O [Diacerein],0.962,0.94,1.19,1.22,0.429,1.51
O=c1cc(-c2ccc(O)c(O)c2)oc2cc(O)cc(O)c12 [Luteolin],1.39,1.21,2.73,1.9,1.36,1.27
CC(=O)[C@H]1CC[C@H]2[C@@H]3C=CC4=CC(=O)CC[C@@]4(C)[C@@H]3CC[C@]12C [Dydrogesterone],0.672,0.859,0.732,1.15,1.01,0.899
CCc1c(O)cc(O)c(C(=O)c2ccc(OCCN3CCOCC3)c(OC)c2)c1CC(=O)N(CCOC)CCOC,2.14,3.28,2.34,3.63,2.39,3.18
CCOC(=O)C1=C(COCCN)NC(C)=C(C(=O)OC)[C@@H]1c1ccccc1Cl [Levamlodipine],0.971,0.702,0.684,1.12,0.978,0.931
Cc1ccc(C(=O)Nc2cccc(C(F)(F)F)c2)cc1Nc1nc(-c2cccnc2)nc2c1cnn2C,3.33,3.93,3.91,1.82,3.78,1.46
O=C1C(O)=C([C@H]2CC[C@H](c3ccc(Cl)cc3)CC2)C(=O)c2ccccc21 [Atovaquone],1.3,0.846,1.08,1.41,0.566,1.08
CC(=O)NCCCS(=O)(=O)O [Acamprosate Calcium],0.651,0.371,0.781,0.789,0.967,0.839
CN/C(=N\CCSCc1nc[nH]c1C)NC#N [Cimetidine],0.94,0.861,0.762,0.864,0.95,1.25
